This is part of a sample that, as a whole, favours compounds with a hit. Of some 79,000 tested, about 15% had one in any assay. A number with no mark means an inactive call. Calls of active or inactive are those of the source. No stated cut-off is given here; in the data, active means growth inhibition above about 70%; inactive means the rest.

The record followed here is PubChem BioAssay (NCI).

Assay [1] in a line: NCI Yeast Anticancer Drug Screen. Data for the rad50 strain (AID 155).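 Further: 0% = growth of vehicle-only cultures of the same strain.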 To be noted: S. cerevisiae rad50 strain growth inhibition, active compounds read high. An outline of the steps:
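DNA repair mutant yeast, compound exposure, growth read-out; inhibition is taken relative to vehicle.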

The nature of assay [2]: NCI Yeast Anticancer Drug Screen. Data for the mec2-1 strain (AID 157). As to conditions: S. cerevisiae mec2-1 strain, active compounds read high. A digest of the protocol:
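Using mec2-1 yeast: add compound, measure growth, express inhibition versus vehicle-treated cultures.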

Assay [3] is described as follows: NCI Yeast Anticancer Drug Screen. Data for the sgs1 mgt1 strain (AID 161).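 Further: 0% = growth of cultures given vehicle only.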 As to conditions: S. cerevisiae sgs1 mgt1 strain, active compounds read high. A digest of the protocol: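 Percent growth inhibition was derived by comparing compound-exposed mutant yeast with vehicle-exposed cultures. The strain carries alterations in DNA damage repair.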
Assay [4] can be described thus: NCI Yeast Anticancer Drug Screen. Data for the cln2 rad14 strain (AID 165).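 Further: 0% = growth equal to vehicle treated cultures.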 As to conditions: S. cerevisiae cln2 rad14 strain, active compounds read high. An outline of the steps: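 Yeast strain cln2 rad14, bearing defects in cell cycle control and DNA repair, serves as the test system; values reflect growth inhibition compared with vehicle.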
The nature of assay [5]: NCI Yeast Anticancer Drug Screen. Data for the bub3 strain (AID 167). As to conditions: S. cerevisiae bub3 mutant strain, active compounds read high. A digest of the protocol: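 In this screen, a yeast mutant lacking normal mitotic checkpoint function is challenged with compound. Relative growth versus vehicle gives the inhibition value.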
Assay [6] is described as follows: NCI Yeast Anticancer Drug Screen. Data for the mlh1 rad18 strain (AID 175). To be noted: S. cerevisiae mlh1 rad18 strain growth inhibition, active compounds read high. An outline of the steps: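 Steps: expose repair-defective yeast to compound; measure growth; express inhibition against vehicle-treated controls.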
The mark [7] stands for this setting: at 5.0 µM (retest, dose inferred, filed as 0.5).
Where [8] appears, read: at 50.0 µM (retest, dose inferred, filed as 5.0).

On to `FC(F)(F)COP1(OCC(F)(F)F)=NP(OCC(F)(F)F)(OCC(F)(F)F)=NP(c2ccccc2)(c2ccccc2)=N1`, for which the growth inhibition was 0% in assay [1] (setting [7]); -4% in assay [1] (setting [8]); 25.9% in assay [1] (at 50.0 µM); -1% in assay [2] (setting [7]); -1% in assay [2] (setting [8]); 25.4% in assay [2] (at 50.0 µM). For the same molecule, the growth inhibition in assay [3] (setting [7]) is 3%; in assay [3] (setting [8]), -1%; in assay [3] (at 50.0 µM), 38.1%; in assay [4] (setting [7]), 2%; in assay [4] (setting [8]), -6%; in assay [4] (at 50.0 µM), 2.45%. In addition, the growth inhibition in assay [5] (setting [7]) is -5%; in assay [5] (setting [8]), -8%; in assay [5] (at 50.0 µM), -3.05%; in assay [6] (setting [7]) it was 11%; in assay [6] (setting [8]), 0%; in assay [6] (at 50.0 µM) it was 56.1%.

For `Cc1ccc(Sc2ccc(C)cc2[N+](=O)[O-])c([N+](=O)[O-])c1`, the growth inhibition in assay [1] (setting [7]) was 33%; in assay [1] (setting [8]) it was 40%; in assay [1] (at 50.0 µM), 2.7%; in assay [2] (setting [7]), 31%; in assay [2] (setting [8]), 35%; in assay [2] (at 50.0 µM), -10.7%. Moreover, the growth inhibition in assay [3] (setting [7]) was 69%; in assay [3] (setting [8]), 68%; in assay [3] (at 50.0 µM), 66.2%; in assay [4] (setting [7]), 39%; in assay [4] (setting [8]) it was 37%; in assay [4] (at 50.0 µM), 20.5%. In addition, the growth inhibition in assay [5] (setting [7]) is 56%; in assay [5] (setting [8]), 56%; in assay [5] (at 50.0 µM), 29.1%; in assay [6] (setting [7]), 43%; in assay [6] (setting [8]), 53%; in assay [6] (at 50.0 µM) it was -8.85%.

As for `O=C(Cn1nnc2ccccc21)N1CCN(c2ccccc2)CC1`, the growth inhibition in assay [1] (setting [7]) is -2%; in assay [1] (setting [8]), 3%; in assay [1] (at 50.0 µM) it was 32.8%; in assay [2] (setting [7]), 4%; in assay [2] (setting [8]), 3%; in assay [2] (at 50.0 µM), 33.8%. The growth inhibition was -1% in assay [3] (setting [7]); 5% in assay [3] (setting [8]); -2.35% in assay [3] (at 50.0 µM); -6% in assay [4] (setting [7]); 3% in assay [4] (setting [8]); 43.8% in assay [4] (at 50.0 µM). For the same molecule, the growth inhibition was -1% in assay [5] (setting [7]); 1% in assay [5] (setting [8]); 14.9% in assay [5] (at 50.0 µM); -3% in assay [6] (setting [7]); 3% in assay [6] (setting [8]); -7.75% in assay [6] (at 50.0 µM).

On to `CCCCCCCCCCCCCC1=NCC(C)(C)N1`, for which the growth inhibition in assay [1] (setting [7]) was 83% (active); in assay [1] (setting [8]), 100% (active); in assay [1] (at 50.0 µM) it was 99.2% (active); in assay [2] (setting [7]), 85% (active); in assay [2] (setting [8]), 100% (active); in assay [2] (at 50.0 µM), 97.3% (active). The growth inhibition was 91% (active) in assay [3] (setting [7]); 100% (active) in assay [3] (setting [8]); 99.7% (active) in assay [3] (at 50.0 µM); 66% in assay [4] (setting [7]); 99% (active) in assay [4] (setting [8]); 97.8% (active) in assay [4] (at 50.0 µM). Besides, the growth inhibition in assay [5] (setting [7]) was 89% (active); in assay [5] (setting [8]), 100% (active); in assay [5] (at 50.0 µM), 99.7% (active); in assay [6] (setting [7]), 82% (active); in assay [6] (setting [8]), 100% (active); in assay [6] (at 50.0 µM), 99.5% (active).

Consider `COC(=O)C1=C(C)NC(C)=C([N+](=O)[O-])C1c1cccc(N=O)c1` (stereo not given), for which the growth inhibition is 22% in assay [1] (setting [7]); 68% in assay [1] (setting [8]); 74.2% (active) in assay [1] (at 50.0 µM); 16% in assay [2] (setting [7]); 98% (active) in assay [2] (setting [8]); 72.1% (active) in assay [2] (at 50.0 µM). Besides, the growth inhibition in assay [3] (setting [7]) is 27%; in assay [3] (setting [8]) it was 86% (active); in assay [3] (at 50.0 µM) it was 89.8% (active); in assay [4] (setting [7]), 28%; in assay [4] (setting [8]) it was 45%; in assay [4] (at 50.0 µM), 57.2%. Moreover, the growth inhibition in assay [5] (setting [7]) was 26%; in assay [5] (setting [8]), 93% (active); in assay [5] (at 50.0 µM), 90.2% (active); in assay [6] (setting [7]), 33%; in assay [6] (setting [8]), 97% (active); in assay [6] (at 50.0 µM) it was 84.4% (active).

With `Nc1ccc2c(c1)C(=O)c1ccccc1-2`, the growth inhibition was 9% in assay [1] (setting [7]); 57% in assay [1] (setting [8]); 68.2% in assay [1] (at 50.0 µM); 3% in assay [2] (setting [7]); 15% in assay [2] (setting [8]); 26.1% in assay [2] (at 50.0 µM). In addition, the growth inhibition was 0% in assay [3] (setting [7]); 6% in assay [3] (setting [8]); 21.4% in assay [3] (at 50.0 µM); 1% in assay [4] (setting [7]); 7% in assay [4] (setting [8]); 11.6% in assay [4] (at 50.0 µM). Also, the growth inhibition is 2% in assay [5] (setting [7]); 9% in assay [5] (setting [8]); -6.55% in assay [5] (at 50.0 µM); 2% in assay [6] (setting [7]); 25% in assay [6] (setting [8]); 14.2% in assay [6] (at 50.0 µM).

For the molecule `O=C1C=CC(=O)N1c1ccccc1[N+](=O)[O-]`, the growth inhibition in assay [1] (setting [7]) is 98% (active); in assay [1] (setting [8]) it was 99% (active); in assay [1] (at 50.0 µM) it was 99.5% (active); in assay [2] (setting [7]) it was 99% (active); in assay [2] (setting [8]), 100% (active); in assay [2] (at 50.0 µM), 99.5% (active). Further, the growth inhibition in assay [3] (setting [7]) is 98% (active); in assay [3] (setting [8]), 99% (active); in assay [3] (at 50.0 µM) it was 99.4% (active); in assay [4] (setting [7]) it was 90% (active); in assay [4] (setting [8]), 99% (active); in assay [4] (at 50.0 µM), 99.6% (active). The growth inhibition was 97% (active) in assay [5] (setting [7]); 100% (active) in assay [5] (setting [8]); 99.5% (active) in assay [5] (at 50.0 µM); 98% (active) in assay [6] (setting [7]); 100% (active) in assay [6] (setting [8]); 99.5% (active) in assay [6] (at 50.0 µM).

Turning to `COC(=O)C1C(C(=O)OC)C2(OC(c3ccc(Cl)cc3)=CC2=O)C12OC(c1ccc(Cl)cc1)=CC2=O` (stereo not given), the growth inhibition in assay [1] (setting [7]) is 2%; in assay [1] (setting [8]), 74% (active); in assay [1] (at 50.0 µM), 89.8% (active); in assay [2] (setting [7]) it was 12%; in assay [2] (setting [8]), 99% (active); in assay [2] (at 50.0 µM), 92% (active). For the same molecule, the growth inhibition is 12% in assay [3] (setting [7]); 96% (active) in assay [3] (setting [8]); 90% (active) in assay [3] (at 50.0 µM); 4% in assay [4] (setting [7]); 63% in assay [4] (setting [8]); 89.8% (active) in assay [4] (at 50.0 µM). The growth inhibition in assay [5] (setting [7]) was -1%; in assay [5] (setting [8]), 90% (active); in assay [5] (at 50.0 µM), 92% (active); in assay [6] (setting [7]) it was 13%; in assay [6] (setting [8]), 98% (active); in assay [6] (at 50.0 µM), 87.2% (active).

In the case of `CC1=C(C)CC(C#N)(C#N)C(C#N)(C#N)C1`, the growth inhibition in assay [1] (setting [7]) is -12%; in assay [1] (setting [8]) it was 80% (active); in assay [1] (at 50.0 µM), 83.9% (active); in assay [2] (setting [7]), 10%; in assay [2] (setting [8]), 92% (active); in assay [2] (at 50.0 µM) it was 79.6% (active). In addition, the growth inhibition in assay [3] (setting [7]) was -13%; in assay [3] (setting [8]), 80% (active); in assay [3] (at 50.0 µM), 82.2% (active); in assay [4] (setting [7]) it was -18%; in assay [4] (setting [8]), 86% (active); in assay [4] (at 50.0 µM), 38.1%. The growth inhibition in assay [5] (setting [7]) is 30%; in assay [5] (setting [8]) it was 97% (active); in assay [5] (at 50.0 µM), 58.7%; in assay [6] (setting [7]), 6%; in assay [6] (setting [8]), 97% (active); in assay [6] (at 50.0 µM), 75.3% (active).

`CCn1c2ccc([N+](=O)[O-])cc2c2c([N+](=O)[O-])c(-n3cccc3)ccc21`: the growth inhibition in assay [1] (setting [7]) was 24%; in assay [1] (setting [8]), 59%; in assay [1] (at 50.0 µM) it was 86% (active); in assay [2] (setting [7]), 2%; in assay [2] (setting [8]), 10%; in assay [2] (at 50.0 µM), 0.3%. The growth inhibition is 5% in assay [3] (setting [7]); 28% in assay [3] (setting [8]); 36.4% in assay [3] (at 50.0 µM); -3% in assay [4] (setting [7]); 6% in assay [4] (setting [8]); 8.9% in assay [4] (at 50.0 µM). Moreover, the growth inhibition is -3% in assay [5] (setting [7]); -4% in assay [5] (setting [8]); 10.9% in assay [5] (at 50.0 µM); 3% in assay [6] (setting [7]); 29% in assay [6] (setting [8]); 21.2% in assay [6] (at 50.0 µM).
